HT1080NT lethal = kills 2HG-producing HT-1080-NT fibrosarcoma cells; HT-1080-NT fibrosarcoma viability, CellTiter-Glo ATP luminescence, 48 h; Potency, µM (doses to about 46.1 µM), for inactives: at the highest dose activity, negative = less viability, actives largely listed as cytotoxic; 1.6% of 360,000 active; AID 686970;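 note: NT is the 2HG producing partner of a matched IDH1 knockdown line; potency is the fitted concentration of half-maximal effect; 0% = DMSO-treated cells and -100% = media-only wells without cells; nearly all actives have a fitted effect of over 55% in size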
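Toxicity toward the 2HG-producing NT line was scored as %Activity, normalised to DMSO and no-cell wells, from CellTiter-Glo luminescence after 48 hours' treatment.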
TDP1 cell noCPT = qHTS for Inhibitors of human tyrosyl-DNA phosphodiesterase 1 (TDP1): qHTS in cells in absence of CPT; DT40 Tdp1-/- hTDP1 cells, no CPT, ATP luminescence, 48 h; 15% of 420,000 active; Potency, µM (titrated, usually from 46.2 µM), without a hit: at the top dose activity change, negative = growth inhibition, most hits filed as inhibitors; AID 686978, 2013; note: potency is the fitted concentration of half-maximal effect; nearly all actives have a fitted effect of over 55% in size
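Growth of hTDP1-complemented DT40 Tdp1-knockout cells is measured by ATP luminescence after at least 48 hr compound exposure at 37 °C, with DMSO substituting for the 20 nM CPT used in the parallel screen.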
DT40 TDP1 CPT = DT40-hTDP1 cell growth loss with CPT; 12% of 420,000 active; chicken DT40 Tdp1-/-;hTDP1 cells + 20 nM CPT, ATP luminescence, 48 h; AID 686979; Potency, µM (series often up to 46.2 µM), for the others: top-dose activity change, negative = growth inhibition, hits mostly inhibitors; note: potency is the fitted concentration of half-maximal effect; nearly all actives have a fitted effect of over 55% in size
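Cell growth measured by CellTiter-Glo luminescence after a minimum 48 h, 37 C compound exposure with 20 nM CPT in Tdp1-knockout DT40 cells stably expressing hTDP1, seeded 400/well; qHTS titration format.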
HT1080 IDH1KD tx = toxicity to HT-1080 IDH1 knockdown cells (counter line); 2% of 360,000 active; Potency, µM (series often up to 46.1 µM), for inactives: at the top dose activity, negative = toxicity, most hits filed as cytotoxic; HT-1080 IDH1 knockdown viability, ATP luminescence, 48 h;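 note: potency is the fitted concentration of half-maximal effect; 0% = DMSO wells and -100% = cell-free medium wells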
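Knockdown cells (IDH1KD HT-1080) received compounds 2 h after plating at 750 cells/well and were kept 48 h at 37 °C in 5% FBS RPMI. A CellTiter-Glo luminescence read gave % activity for curve fitting.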
IL1B secr inh = blocks inflammasome-driven IL-1 beta release; THP-1 LPS/ATP IL-1B secretion, AlphaLISA, 16 h; stronger effect = lower value; activity change, % at 57.5 µM; 4.7% of 360,000 active; AID 743279; in the data active = activity change below about -50%; inconclusive = mostly about -30% to -49%
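Secreted IL-1B measured by AlphaLISA bead assay after 16 h compound exposure of THP-1 cells; compounds (final up to 57.5 uM) added 1 h before LPS (250 ng/mL) and ATP (1.25 mM) stimulation; lower signal means less secretion.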
Numbers without * were called inactive; ? = inconclusive; nt = no result shown; [ ] = another dose, or the depositor's remark. Rows were chosen to be rich in hits. Some 19% of all compounds tested hit in one or more screens of this group. Unless noted, calls come from the whole dose curve; as a rule, active = well fitted curve in the direction sought with a large enough effect; inconclusive = small, poorly fitted or top-dose-only effect, or another doubt; inactive = no such curve, though single readings can be large; an effect the other way counts as inactive or inconclusive. Unless noted, % is set by controls: 0 for no effect and ±100 for the full control effect.

SMILES	HT1080NT lethal	TDP1 cell noCPT	DT40 TDP1 CPT	HT1080 IDH1KD tx	IL1B secr inh
Cc1ccc(NC(=O)C(=O)NCC(c2cccnc2)N2CCOCC2)cc1C (stereo not given)	nt	?	-23%	nt	nt
Cc1nn(-c2ccccc2)c(OC(=O)c2ccccc2Cl)c1S(=O)(=O)c1ccccc1	nt	-24%	-8%	nt	nt
Cc1ccc(C(=O)O/N=C\c2ccc(N3CCCCC3)c([N+](=O)[O-])c2)cc1	-14%	13µM*	?	1%	-7
CCCCc1nn2c(=O)cc(COC(=O)c3ccc(NC(=O)c4cccs4)cc3)nc2s1	nt	-19%	-22%	nt	nt
COc1ccc(C(=O)N2CCCC(C(=O)O)C2)c2ccccc12 (stereo not given)	3%	8%	1%	3%	18
CN1CCN(/N=C/c2ccc(-c3ccc([N+](=O)[O-])cc3Cl)o2)CC1	?	?	-13%	?	-81*
Cc1ccc2nc(N3CC(=O)Nc4ccccc43)nc(-c3ccccc3)c2c1	18µM*	?	?	16µM*	30
Cc1ccc(CC2(C)C(=O)Nc3c(Cl)ccc(Cl)c32)cc1 (stereo not given)	?	16µM*	?	0%	53
CN1CCN(c2ccccc2NC(=O)c2sc3ccccc3c2Cl)CC1	?	21µM*	?	?	?
CCOC(=O)c1ccc(N2C(=O)c3n[nH]c(-c4cccs4)c3C2c2ccc(CC)cc2)cc1 (stereo not given)	nt	12µM*	15µM*	nt	nt
CC(C)c1ccccc1NC(=O)c1cccc(NC(=O)c2ccccc2)c1	-11%	?	16µM*	-15%	-12
CN1CCc2c(sc(N)c2C(N)=O)C1	-2%[9.24 µM]	21µM*	26µM*	-2%	11
O=C(COc1ccc(Cl)cc1)NCCc1csc(-c2ccc(C(F)(F)F)cc2)n1	nt	23µM*	?	nt	nt
O=C(c1ccc(-c2ccccc2)cc1)C1CCCN(Cc2ccncc2)C1 (stereo not given)	?	?	16µM*	-21%	-86*
CCOc1ccc(NC(=O)c2cc(S(=O)(=O)N3CCc4ccccc43)ccc2F)cc1	nt	9.2µM*	8.2µM*	nt	nt
COCCNC(=O)CSc1nc(-c2ccccc2)c(-c2ccccc2)o1	0%	?	12µM*	-18%	8
Fc1ccc(C2c3[nH]c4ccccc4c3CCN2CCCn2cccn2)cc1 (stereo not given)	-4%	?	?	-7%	?
CC(=O)OC[C@@H]1CN(Cc2ccccc2)C[C@H](n2cnc3c(N4CCN(c5ccccc5)CC4)ncnc32)O1	-2%	18µM*	16µM*	-25%	10
COc1ccccc1NS(=O)(=O)c1ccc2c(c1)OCCO2	1%	-15%	-22%	0%	3
Cc1cccc(C)c1NC(=O)C(c1ccnc2ccccc12)N1CCN(CCN(C)C)CC1 (stereo not given)	-12%	5.2µM*	4.6µM*	0%	39
CC(NC(=O)Nc1nnc(C(F)(F)F)s1)(C(F)(F)F)C(F)(F)F	7.3µM*	5.2µM*	4.1µM*	3.3µM*	-62*
O=C(NCc1ccco1)c1ccc(S(=O)(=O)N2CCCc3ccccc32)cc1	?	-27%	-20%	?	6
N#CC1=C(N)NC(SCC(=O)Nc2ccc(Br)cc2)=C(C#N)C12CCCCC2	?	?	26µM*	?	?
Cc1cc(C)c(C#N)c(SCC(=O)c2cc(C)n(CCc3ccccc3)c2C)n1	0%	18µM*	18µM*	-10%	-11

Assay outcomes: PubChem, National Center for Advancing Translational Sciences (NCATS)
